Results as given in PubChem BioAssay AID651815 (National Center for Advancing Translational Sciences (NCATS), 2012).
In all, about 2,100 compounds went through this assay and about 1,100 (52%) were called active. About 29% were inconclusive and are not listed. The set was probably picked from earlier hits. Some of the results follow. A number with no mark means an inactive call. Calls follow the shape of the dose curve; as a rule, active = well fitted inhibition curve with a large enough effect; inconclusive = small, poorly fitted or top-dose-only effect; inactive = no such curve, though single readings can be large or run the other way.

The compounds below were run against DNA dC->dU-editing enzyme APOBEC-3F (Homo sapiens) (UniProt Q8IUX4) (assay: qHTS for inhibitors of Vif-A3F interactions: Cherry picks counterscreen). Details: HeLa A3F-eYFP/Vif cells, eYFP fluorescence, 24 h; series mostly up to 46.1 µM; activity, negative = inhibitor: at the top concentration.
Description: The recent discovery and characterization of host restriction factors, which provide a potent defense to invading retroviruses, has provided new targets for antiviral drug development. APOBEC3G (A3G) and APOBEC3F (A3F) are potent cytidine deaminases that block HIV-1 replication; HIV-1 expresses the Vif protein, which counteracts A3G and A3F by binding to them and inducing their proteasomal degradation. The Vif-A3G and Vif-A3F interactions provide two potential targets for development of small molecules which can interfere with the ability of Vif to degrade A3G or A3F. […] To identify inhibitors that can interfere with Vif mediated degradation of A3G and A3F, we have developed Hela cell lines that stably express A3G or A3F tagged with eYFP at the C-terminal end (A3G-eYFP or A3F-eYFP, respectively) and Vif. In the absence of an inhibitor, Vif induces degradation of A3G-eYFP and A3F-eYFP, and the cells are not fluorescent. In the presence of an inhibitor, it is expected that Vif will be unable to degrade A3G-eYFP and/or A3F-eYFP, resulting in an increase in yellow fluorescence. In this counterscreen assay, Vif A3F was screened against the cherry picks ordered from the MLSMR. NIH Chemical Genomics Center [NCGC] NIH Molecular Libraries Probe Centers Network [MLPCN] MLPCN Grant: MH093245 Assay Submitter (PI): Vinay Pathak, National Cancer Institute
A3F-Vif cells were harvested from T225 flask and resuspended in phenol free OPTI-MEM medium with 5% FBS. Then 5 uL of 140,000 cells/mL resuspended cells was dispensed into each well of low base Aurora COC 1,536-well plates (black walled, clear bottom) using a Multidrop Combi dispenser. After overnight culture at 37 deg C with 5% CO2, a total of 23 nL of compounds at 5 selected concentrations from the NPC or positive control (2 mM stock of MG132) in DMSO was transferred to each well of the assay plate using a pintool (Kalypsys, San Diego, CA), and the plates were further incubated at 37 deg C with 5% CO2 for 24 hours. After that, the plates were measured on Acumen Explorer (TTP Lab Tech). The fluorescence was detected by 488 nm/Ex and […].
% is scaled to controls: 0 for no effect and ±100 for the full control effect; potency is read from the fitted curve at half-maximal effect.
Also: nearly all actives have a fitted effect of over 65% in size.

Sequence of DNA dC->dU-editing enzyme APOBEC-3F (Homo sapiens) (Q8IUX4 whole entry, looked up): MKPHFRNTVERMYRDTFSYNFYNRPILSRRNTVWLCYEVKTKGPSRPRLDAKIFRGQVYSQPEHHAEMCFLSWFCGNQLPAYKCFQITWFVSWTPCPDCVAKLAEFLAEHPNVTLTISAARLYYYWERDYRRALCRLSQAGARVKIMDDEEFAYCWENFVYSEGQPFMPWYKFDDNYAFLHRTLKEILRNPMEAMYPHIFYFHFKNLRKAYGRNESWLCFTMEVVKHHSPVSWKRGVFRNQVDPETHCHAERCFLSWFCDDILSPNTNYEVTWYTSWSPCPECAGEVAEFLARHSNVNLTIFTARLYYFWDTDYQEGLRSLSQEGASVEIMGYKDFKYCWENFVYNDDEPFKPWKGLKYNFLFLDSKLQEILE

| Structure (SMILES) | Potency | activity, negative = inhibitor |
| --- | --- | --- |
| Nc1c(C(=O)C2CC2)sc2nc(-c3cccs3)cc(C(F)(F)F)c12 | 1.16 µM (active) | – |
| CN(C)c1ccc(/C=C2\C(=N)N3N=C(CC(=O)N4CCCCC4)SC3=NC2=O)cc1 | 3.26 µM (active) | – |
| CN1C(=O)N(C)c2ccc(C=O)c3cccc1c23 | – | 14.9% |
| Cc1ccc(N2C(=O)[C@@H]3[C@H](C2=O)[C@H]2C=C(C(=O)c4ccccc4)C=CN2[C@@H]3C(=O)c2ccc(Cl)cc2)cc1 | – | -18.4% |
| CCC1=Nc2cc(C(=O)NCc3cccnc3)ccc2Sc2ccc(C)cc21 | 5.59 µM (active) | – |
| COc1ccc(-c2cc(-c3cccs3)nc3sc(C#N)c(N)c23)cc1 | – | -19.5% |
| C/C(=N\Nc1nc(C)cc(-c2ccccc2)n1)c1ccc(F)cc1 | – | -4.82% |
| c1ccc2[nH]c(NN=C3CCCCCC3)nc2c1 | – | -14.5% |
| CC(C)(C)c1ccc(Cn2c(=O)cnc3ccccc32)cc1 | – | -20.8% |
| COc1cc(/C=C/C(=O)c2ccc3c(c2)OCCO3)cc(Br)c1OCC(=O)N(C)C | 14 µM (active) | – |
| C=C1C(=O)O[C@H]2C1CC[C@@](C)(O)C13C=CC(C)(C21)C1(C3)C(=O)O[C@@H]2C3C(C)=CCC3[C@](C)(O)C[C@H](OC(C)=O)C21 (some centres not stated) | 17.7 µM (active) | – |
| CCC(C)[C@H](NC(=O)N1CC(=O)Nc2ccccc21)C(=O)Nc1ccccc1C (some centres not stated) | 15.8 µM (active) | – |
| COc1ccc(NC(=O)c2sc3nc(-c4cccnc4)ccc3c2N)cc1OC | 5.8 µM (active) | – |
| N#CC1=C(N)Oc2ccc3ccc(O)cc3c2C1c1ccsc1 (configuration not stated) | – | -11.7% [at 36.9 µM] |
| Cc1ccc2nc(/C(C#N)=C/c3ccc(-c4ccc(C(=O)OC(C)C)cc4)o3)[nH]c2c1 | 8.2 µM (active) | – |
| COc1cc(/C=C(\C#N)c2nc3ccccc3[nH]2)ccc1O | – | 32.8% |
| Cc1c2ccccc2nc2c(F)c(NC(C)C)c(F)c(F)c12 | 6.51 µM (active) | – |
| CC(=O)N/N=C/c1cc(C(C)(C)C)cc(/C=N/NC(C)=O)c1O | 23.1 µM (active) | – |
| S=c1[nH]cnc2sc(-c3ccccc3)cc12 | – | 8.41% |
| O=[N+]([O-])c1ccc(/C=C/C2=NN(c3ccccc3)C(c3ccco3)C2)o1 (configuration not stated) | 5.17 µM (active) | – |
| COc1ccc(CCNC(=O)CC2(CC3=NS(=O)(=O)c4ccccc4N3)CCCC2)cc1OC | – | -12% [at 36.9 µM] |
| Cc1cccc(Cn2c(=O)n(CCCC(=O)NCc3ccco3)c(=O)c3ccccc32)c1 | 8.86 µM (active) | – |
| Cc1nc2c3cc(F)ccc3n(Cc3ccccc3F)c2s1 | 12.5 µM (active) | – |
| COc1cc(OC)c(OC)cc1/C=C1\CC(C)C/C(=C\c2cc(OC)c(OC)cc2OC)C1=O (configuration not stated) | 18.4 µM (active) | – |

| Structure (SMILES) | Potency | activity, negative = inhibitor |
| --- | --- | --- |
| O=C(N/N=C/c1cccc2ccccc12)c1n[nH]c2c1CCCC2 | 1.98 µM (active) | – |
| CC(C)CCNC(=O)c1ccc2c(c1)NC(=O)C(CS(=O)(=O)Cc1cccc(Br)c1)N2 (configuration not stated) | – | -23.1% |
| O=S(=O)(Nc1nc2ccccc2nc1N1CCc2ccccc2C1)c1ccc(Br)cc1 | 23.1 µM (active) | – |
| Cc1ccc2nccc(/C=C/c3ccc(N(C)C)cc3)c2c1 | 9.2 µM (active) | – |
| CC(/C=N/NC(=O)c1cc(-c2ccccc2)nc2ccccc12)=C\c1ccco1 | 3.14 µM (active) | – |
| CCOc1cc(-c2nnc(SCC(=O)NCc3ccccc3)nc2-c2ccc(OC)c(OCC)c2)ccc1OC | 2.31 µM (active) | – |
| CCN(Cc1ccccc1)c1ccc(/C=C/c2nccc3ccccc23)cc1 | 20.6 µM (active) | – |
| CNC(=S)N/N=C(\C)c1ccc(Cl)s1 | – | 3.84% |
| Cc1ccc(S(=O)(=O)Nc2cc(Cl)c(O)c3ncccc23)cc1 | – | -18.6% [at 36.9 µM] |
| COc1ccc2c(Cl)c(C(=O)N/N=C3\CCCC(=O)C3)sc2c1 | 17.7 µM (active) | – |
| COc1ccc(OC)c(NC(=O)Cn2cnc3onc(-c4ccc(Cl)cc4)c3c2=O)c1 | – | -16.2% |
| COc1ccccc1-c1nnc2sc(-c3cc4ccccc4o3)nn12 | 5.59 µM (active) | – |
| Cc1nc(-c2ccc(Cl)cc2)sc1C(=O)NN | 14 µM (active) | – |
| CCCN1CCc2c(sc(NC(=O)c3ccc(S(=O)(=O)N(C)c4ccccc4)cc3)c2C(=O)NC)C1 | 18.4 µM (active) | – |
| COc1cc(-c2noc(C)c2/C=C/c2cccc([N+](=O)[O-])c2)cc(OC)c1OC | 1.58 µM (active) | – |
| C[n+]1ccc(/C=C/c2c[nH]c3ccccc23)cc1 | 6.51 µM (active) | – |
| COc1ccc(NC(=O)c2sc3nc(-c4ccc(OC)cc4)cc(C(F)(F)F)c3c2N)cc1 | 7.31 µM (active) | – |
| CCOC(=O)c1c(CN(CC)CC)n(-c2ccccc2)c2ccc(O)cc12 | – | -1.16% [at 36.9 µM] |
| Cc1ccc(C(=O)c2cc([N+](=O)[O-])ccc2N2CCN(C)CC2)cc1 | 4.98 µM (active) | – |
| C/C(=N\NC(=O)C(C)n1nc(C)c([N+](=O)[O-])c1C)c1ccccc1O (configuration not stated) | – | -0.91% |
| O=C(NCc1ccccc1)C1Cc2c(-c3cccc(F)c3)ccnc2O1 (configuration not stated) | 2.8 µM (active) | – |
| Cc1ccc2nsnc2c1NC(=O)c1ccc(-c2cc(Cl)ccc2Cl)o1 | 14 µM (active) | – |
| Cc1cc(N2CCCC2)ccc1/C=C1\NC(=S)N(C)C1=O | 2.91 µM (active) | – |
